According to PubChem BioAssay (NCATS):
Where “and” joins values, the source holds several entries; their conditions need not be identical. Equal values may be shown once. Inconclusive results are not listed. Where a call stands in place of a potency, no number is given. Calls of active or inactive are those of the source. Unless noted, the call rests on the fitted dose curve; in most records, active means well fitted curve in the direction sought with a large enough effect; inconclusive means small, poorly fitted or top-dose-only effect, or another doubt; inactive means no such curve, though single readings can be large; an effect the other way counts as inactive or inconclusive.

How the values were obtained:
[1] = Cell Viability - MRC5 (AID 434; calls by dose curve;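 further: potency means the concentration at half of the fitted maximal effect; potency reflects cytotoxicity seen as loss of intracellular ATP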); details: MRC5 lung fibroblast viability, qHTS
Outline: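 MRC5 normal human lung fibroblasts, 1500 cells/well, exposed to compound for 40 hr at 37 C. Cellular ATP was read by CellTiter-Glo luminescence; data normalized to DMSO and 100 uM tamoxifen, with AC50 from Hill fits.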

[2] = Cellular Toxicity (caspase-3) HepG2 (AID 654); details: HepG2 caspase-3 activation, luminescence; series mostly up to 92.2 µM; further: potency means the concentration at half of the fitted maximal effect;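 on caspase-3 activation: cells exposed to compound for 16 hours before reading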
Outline: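 qHTS, HepG2, 1500 cells/well, complete medium; cpd 16 h 37 °C; Caspase-Glo 3/7, 20 min RT; lum. Norm: DMSO vs 100 uM tamoxifen; AC50 Hill fit.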

[3] = Cellular Toxicity (caspase-3) HUV-EC-C (AID 656); details: HUV-EC-C cells, caspase-3 activation (apoptosis); series mostly up to 92.2 µM
Outline: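 Luminescent caspase-3/7 activation (aminoluciferin substrate cleavage) in HUV-EC-C cells after 16 hr compound exposure, 37°C. Signal normalized to DMSO basal and 100 uM tamoxifen as 100%; AC50 from concentration-response fitted with the Hill equation.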

[4] = Cellular Toxicity (caspase-3) SHSY5Y (AID 657); details: SH-SY5Y caspase-3 activation; series mostly up to 91.7 µM; further: potency means the concentration at half of the fitted maximal effect
Outline: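 Luminescent caspase-3/7 readout (aminoluciferin release) in SH-SY5Y cells after 16 h compound exposure in complete medium. Activity scaled between DMSO basal and 10 uM staurosporine as 100%; concentration-response fitted to Hill equation for AC50.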

[5] = Cellular Toxicity (caspase-3) BJ (AID 658); details: BJ fibroblasts, luminescence; Potency: caspase-3 activation; series mostly up to 91.7 µM; further: potency means the concentration at half of the fitted maximal effect
Outline: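 BJ human foreskin fibroblasts, 1000 cells/well, treated 16 hours at 37 °C in complete medium; caspase 3/7 activity by Caspase-Glo luminescence after 1 hr at room temperature. Normalized to DMSO and 10 uM staurosporine; AC50 from Hill fits.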

[6] = Cellular Toxicity (caspase-3) MRC-5 (AID 659); details: MRC-5 cells, luminescence, normalized: DMSO 0%, 10 µM staurosporine 100%; series mostly up to 91.7 µM
Outline: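 MRC-5 human normal lung fibroblasts, 1500 cells/well, treated 16 h at 37 °C in complete medium. Caspase 3/7 measured by Caspase-Glo luminescence after 1 h at room temperature. Normalized to DMSO and 10 uM staurosporine; AC50 from Hill fit.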

[7] = Cellular Toxicity (caspase-3) Mesangial (AID 660); details: mesangial cells, normalized: DMSO 0%, 100 µM tamoxifen 100%; series mostly up to 91.7 µM;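 further: combined caspase 3 and 7 activity read by Caspase-Glo luminescence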
Outline: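 Concentration-response qHTS: compound-induced rise in caspase 3/7 luminescence in human mesangial cells after 16 h, normalized to DMSO and 100 uM tamoxifen controls.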

[8] = Cellular Toxicity (caspase-3) SK-N-SH (AID 661); details: SK-N-SH caspase-3 activation, qHTS, DMSO as zero, staurosporine as full; series mostly up to 91.7 µM
Outline: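 Caspase 3/7 activation is measured as a luminescence increase from aminoluciferin released by substrate cleavage in SK-N-SH cells after 16 hr compound treatment; values are AC50 from concentration-response curves.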

[9] = Cellular Toxicity (caspase-3) H-4-II-E (AID 663); details: H-4-II-E rat hepatoma; Potency: caspase-3 activation; series mostly up to 92.2 µM;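 further: cells exposed to compound for 16 hr before readout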
Outline: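 Rat hepatoma H-4-II-E cells (1500/well) plated 5 hr, then exposed to compound titrations for 16 hr at 37 °C. Caspase-Glo 3/7 luminescence read after 20 min at RT; data normalized to DMSO and 100 uM tamoxifen, AC50 from Hill fits.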

[10] = Cellular Toxicity (caspase-3) Hek293 (AID 664); details: HEK293 caspase-3 activation, DMSO = 0%, 100 µM tamoxifen = 100%; at 92.2 µM (top of the series);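 further: cells exposed to compound for 16 h at 37 °C before readout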
Outline: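 Activation of caspase-3/7 is measured as increased luminescence from cleaved peptide-aminoluciferin substrate in HEK293 cells treated 16 hours at 37 °C. AC50 values come from Hill-equation fits of concentration-response data.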

[11] = Cellular Toxicity (caspase-3) N2a (AID 665); details: N2a cells, luminescence, normalized: DMSO 0%, 10 µM staurosporine 100%; series mostly up to 92.2 µM;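 further: compound exposure lasted 16 h at 37 °C before readout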
Outline: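 Plated mouse neuroblastoma N2a cells received titrated compounds for 16 h in complete medium. Caspase activity was then detected with a peptide-aminoluciferin luminescent reagent.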

[12] = Cellular Toxicity (caspase-3) Renal Proximal Tubule (AID 667); details: renal proximal tubule cells, primary cells freshly taken from rat; Potency: caspase-3 activation; series mostly up to 91.7 µM;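 further: cells exposed to compound for 16 hours at 37 °C before detection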
Outline: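 Luminescent caspase 3/7 signal from peptide-aminoluciferin cleavage measures apoptosis in freshly isolated rat kidney proximal tubule cells after 16 h compound exposure. Concentration-response data are normalized to DMSO and 10 uM staurosporine, and AC50 values come from Hill equation fits.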

[13] = MultiTox-Fluor Cytotoxicity Assay - LYMP1-001 - Dead Cells (AID 946); details: LYMP1-001 lymphoblastoid cells, dead-cell protease fluorescence; series mostly up to 92.2 µM; further: potency means the concentration at half of the fitted maximal effect
Outline: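 Seed 2500 LYMP1-001 cells/well, incubate 5 hr at 37 C; add compound, 16 hr at 37 C; add MultiTox-Fluor reagent, 60 min RT; read dead-cell fluorescence Ex/Em=485/520. Normalize to DMSO and 15 uM tetraoctylammonium bromide.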

[14] = MultiTox-Fluor Cytotoxicity Assay - LYMP1-003 - Dead Cells (AID 961); details: LYMP1-003 lymphoblastoid cells, dead-cell protease fluorescence; series mostly up to 92.2 µM; further: nearly all actives have a fitted effect of over 70% in size; further: potency means the concentration at half of the fitted maximal effect
Outline: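 LYMP1-003 lymphoblastoid, 2500 cells/well, 5 hr settle then 16 hr cpd at 37 C; MultiTox-Fluor reagent 60 min RT; Ex/Em 485/520 dead-cell signal; norm. DMSO = 0%, 15 uM tetraoctylammonium bromide = 100%; Hill AC50.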

[15] = MultiTox-Fluor Cytotoxicity Assay - LYMP1-003 - Live Cells (AID 962); details: LYMP1-003 lymphoblastoid cells, MultiTox-Fluor live-cell protease fluorescence; series mostly up to 92.2 µM; further: potency means the concentration at half of the fitted maximal effect
Outline: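 Cells plated at 2500 per well and incubated 5 hr; compounds added and incubated 16 hr at 37 C; MultiTox-Fluor reagent added for 60 min at room temperature; fluorescence of liberated AFC measured at 405/510 nm.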

[16] = Cell Viability - LYMP1-003 - Assay at 24 hr (AID 963); details: LYMP1-003 lymphoblastoid cell viability; series mostly up to 92.2 µM
Outline: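 Acute toxicity in LYMP1-003 lymphoblastoid cells: 24 hr compound treatment at 37 C, ATP measured with CellTiter-Glo after 30 min at room temperature. AC50 derived by fitting the Hill equation to qHTS titrations.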

[17] = Cell Viability - LYMP1-002 - Assay at 24 hr (AID 993); details: LYMP1-002 lymphoblastoid cells viability; series mostly up to 92.2 µM; further: potency means the concentration at half of the fitted maximal effect
Outline: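 qHTS, LYMP1-002 lymphoblastoid, 24 h cpd, 37 C, CellTiter-Glo ATP luminescence; AC50 via Hill eq.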

[18] = qHTS Assay for Identification of Small Molecule Inducers of Hypoxia Response (AID 2120; active means well fitted curve in the direction sought with a large enough effect in the signal ratio, with a control signal flat, not every such curve was filed as active; the % refers to the signal ratio; further: potency means the concentration at half of the fitted maximal effect); details: hypoxia response reporter cells, beta-lactamase ratio readout; series mostly up to 104 µM
Outline: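 Induction of beta-lactamase reporter activity was measured in CellSensor HRE-bla ME-180 cells after 17 h compound treatment at 37 degrees C, using CCF4 substrate and the 460nm/530nm emission ratio to derive AC50 values.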

[19] = target: Peroxisome proliferator-activated receptor alpha (Homo sapiens) (UniProt Q07869); assay: qHTS assay for small molecule agonists of the peroxisome proliferator-activated receptor alpha (PPARalpha) signaling pathway (AID 651778); details: PathHunter PPARalpha complementation, chemiluminescence, 6 h; max response: stronger effect = higher value
Chain of Peroxisome proliferator-activated receptor alpha (Homo sapiens) (Q07869 whole entry, looked up, the tested form may be a part): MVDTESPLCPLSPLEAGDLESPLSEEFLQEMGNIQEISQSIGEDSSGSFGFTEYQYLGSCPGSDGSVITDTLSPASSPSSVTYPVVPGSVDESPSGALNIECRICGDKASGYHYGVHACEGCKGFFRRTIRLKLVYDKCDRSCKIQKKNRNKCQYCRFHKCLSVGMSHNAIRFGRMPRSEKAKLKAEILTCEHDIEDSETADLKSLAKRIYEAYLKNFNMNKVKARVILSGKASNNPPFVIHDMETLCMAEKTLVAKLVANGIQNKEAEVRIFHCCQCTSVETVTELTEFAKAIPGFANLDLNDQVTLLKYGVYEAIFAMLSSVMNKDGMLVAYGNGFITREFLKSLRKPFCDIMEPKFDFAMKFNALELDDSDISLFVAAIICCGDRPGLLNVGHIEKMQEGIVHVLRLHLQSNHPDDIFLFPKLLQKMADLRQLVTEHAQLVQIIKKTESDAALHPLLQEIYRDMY
Outline: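 Enzyme-fragment complementation assay in which ligand-bound PPARalpha translocates and forms an active enzyme that generates chemiluminescence. Cells were plated overnight, exposed to compound for 6 hr at 37 C, and then given detection reagent for 60 min at room temperature.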

[20] = qHTS assay for cell viability of the p53RE-bla HCT-116 cell line (AID 743292); details: p53RE-bla HCT-116 viability, ATP luminescence, 16 h; series mostly up to 95 µM; further: nearly all actives have a fitted effect of over 55% in size
Outline: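 Quantitative high-throughput format: compounds in DMSO were pinned onto p53RE-bla HCT-116 cells (4,000/well) and incubated 16 h at 37 C. Total intracellular ATP, read by CellTiter-Glo luminescence, reflects viable cell number.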

Structure (SMILES)	Potency [1]	Potency [2]	Potency [3]	Potency [4]	Potency [5]	outcome [6]	outcome [7]	outcome [8]	Potency [9]	caspase-3 activation [10]	outcome [11]	Potency [12]	Potency [13]	Potency [14]	Potency [15]	Potency [16]	Potency [17]	Potency [18]	max response [19]	Potency [20]
c1ccc(COCc2ccccc2)cc1	> 92 µM (inactive)	inactive	inactive	inactive	inactive	inactive	inactive	inactive	inactive	2.76% (inactive)	inactive	inactive	inactive	inactive	inactive	inactive	inactive	inactive	-3.88% (inactive)	inactive
c1ccc2ncccc2c1	> 92 µM (inactive)	inactive	inactive	inactive	inactive	inactive	inactive	inactive	inactive	-0.104% (inactive)	inactive	inactive	inactive	inactive	inactive	inactive	inactive	inactive	-2.05% (inactive)	inactive
CC(=O)OCc1ccc2c(c1)OCO2	> 92 µM (inactive)	inactive	inactive	inactive	inactive	inactive	inactive	inactive	inactive	-3.09% (inactive)	inactive	inactive	inactive	inactive	inactive	inactive	inactive	inactive	-4.72% (inactive)	inactive
Nc1cc([N+](=O)[O-])ccc1O	> 92 µM (inactive)	inactive	inactive	inactive	inactive	inactive	inactive	inactive	inactive	-0.467% (inactive)	inactive	inactive	inactive	inactive	inactive	inactive	inactive	inactive	-13.4% (inactive) and -8.79% (inactive)	inactive
CC(C)S	> 92 µM (inactive)	inactive	inactive	inactive	inactive	inactive	inactive	inactive	inactive	0.604% (inactive)	inactive	inactive	inactive	inactive	inactive	inactive	inactive	inactive	-0.0008% (inactive)	inactive
C[C@@H]1CC2(OC(O)[C@]3(C)O[C@H]23)O[C@H]2C[C@@]3(C)[C@@H]4CC[C@H]5C(C)(C)C(O[C@@H]6OC[C@@H](O)[C@H](O)[C@H]6O)CC[C@@]56C[C@@]46CC[C@]3(C)[C@@H]12 (stereo not given in full)	> 92 µM (inactive)	31.6 µM (active)	inactive	inactive	31.6 µM (active)						inactive		inactive	inactive	inactive	inactive		inactive	6.75% (inactive)	inactive
CCN(CC)c1ccc2c(C)cc(=O)oc2c1	> 92 µM (inactive)	inactive	inactive	inactive	inactive	inactive	inactive	inactive	inactive	0.453% (inactive)	inactive	inactive	inactive	inactive	inactive	inactive	inactive	44.7 µM (active)	-3.98% (inactive)	inactive
C=C1CC[C@H](O)C/C1=C/C=C1\CCC[C@]2(C)[C@@H]([C@H](C)CCCC(C)C)CC[C@@H]12		inactive	inactive	31.6 µM (active)	inactive	inactive				173% (active)	inactive		39.8 µM (active)	39.8 µM (active)	50.1 µM (active)		50.1 µM (active)	inactive	-0.403% (inactive)	
Cc1ccc(S(N)(=O)=O)cc1	> 92 µM (inactive)	inactive	inactive	inactive	inactive	inactive	inactive	inactive	inactive	-1.71% (inactive)	inactive	inactive	inactive	inactive	inactive	inactive	inactive	inactive	-6.35% (inactive) and -0.652% (inactive)	inactive
Cc1c2ccccc2c(C)c2c1ccc1ccccc12	17.9 µM (active)	inactive	inactive	inactive	inactive	inactive	inactive	inactive	inactive	2.33% (inactive)	inactive	inactive		39.8 µM (active)	inactive	inactive	inactive	44.7 µM (active)	2.82% (inactive) and -0.29% (inactive)	inactive
CCCCCCN	> 92 µM (inactive)	inactive	inactive	inactive	inactive	inactive	inactive	inactive	inactive	1.72% (inactive)	inactive	inactive	inactive	inactive	inactive	inactive	inactive	inactive	1.86% (inactive)	inactive
Nc1cnn([C@@H]2O[C@H](CO)[C@@H](O)[C@H]2O)c(=O)n1	> 92 µM (inactive)	inactive	inactive	inactive	inactive	inactive	inactive	inactive	inactive	-2.69% (inactive)	inactive	inactive	inactive	inactive	inactive	inactive	inactive	inactive	-1.23% (inactive)	inactive
